A1 inh: inhibitors of the anti-apoptotic protein A1, read as caspase activation; MEF A1-2A-BIM cells, Caspase-Glo 3/7 luminescence, 3 h; percent of clofoctol response, vehicle zero; caspase activation, % (no concentration beside the values); 330,000 compounds, 0.066% hits; AID 2462;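 active means over half of replicate activation scores above 10%, or exactly half above 10 with the replicate mean above 10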
dFosB activator: mouse delta FosB homodimer activation. activation, % at 25 µM. 340,000 compounds, 0.99% hits. AID 493131. purified delta FosB, TAMRA-CDK5 oligo fluorescence polarization; percent of positive-control signal above neutral wells;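 active means mean activation above about 17%, with every replicate also reaching it, limit read from the data, passing the limit was not always enough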
INS-1E GSIS act: GLuc luminescence reporter in INS-1E cells, primary screen for activators of glucose-dependent secretion of insulin. AID 743287. activation, % at 16.6 µM. INS-1E GLuc reporter insulin secretion, 2-3 h. 370,000 compounds, 0.61% hits;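 active means lowest replicate activation of at least 40%, so every replicate reaches that level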;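 further: 0% = median of neutral control wells and 100% = median of IBMX positive control wells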
Vif inh: inhibitors of HIV Vif | AID 602346 | inhibition, % at 7.49 µM | 340,000 compounds, 0.35% hits | HEK293T cells, Vif self-association by quenched fluorescence, imaging, 24 h; in the data active means inhibition above about 50%, passing the limit was not always enough
Neddylation inh: inhibitors of human cullin neddylation; P61081+Q13564; TR-FRET cullin neddylation, biochemical; inhibition, % at 25 µM; 360,000 compounds, 0.58% hits; AID 651699; in the data active means inhibition above about 36%
Numbers without * were called inactive; u = inconclusive; x = not tested or not shown; ! = not active in a repeat. A selection: hits, their analogues and other compounds. The true share with any hit is near 1.9%.

SMILES	A1 inh	dFosB activator	INS-1E GSIS act	Vif inh	Neddylation inh
Cc1ccc(S(=O)(=O)N[C@@H]2CC[C@H](CC(=O)NCCN3CCCCC3)O[C@H]2CO)cc1	x	x	-1	x	x
O=C(NC1CCCC1)[C@@H]1[C@@H](CO)[C@@H]2Cn3c(ccc(-c4ccccc4)c3=O)[C@H]1N2CCc1ccccc1	x	x	-23	x	x
CCCc1nnc(NC(=O)CS(=O)(=O)c2ccc(C)cc2)s1	-1	-14	10	-3	11
COc1ccc(NC(=O)N(C)C[C@H]2OCc3ccccc3-c3ccccc3C(=O)N([C@@H](C)CO)C[C@@H]2C)cc1	x	x	-12	x	x
COc1nc(Nc2ccccc2)nc(OC)n1	-2	2	41*	-2	-1
CCN(CC)c1ccc(-c2sc(Nc3ccccc3)n[n+]2-c2ccc(F)cc2)cc1	1	28*	x	16	-54
NC(=O)C1CCCN(C(=O)c2cccc(S(=O)(=O)N3CCCCCC3)c2)C1 (stereo unspecified)	u	-1	11	-5	-11
Cc1ncsc1CCOC(=O)c1cccc([N+](=O)[O-])c1	0	13	42*!	-1	-32
CCc1nc(SCC(=O)c2ccccc2)c2c(=O)n(C)c(=O)n(C)c2n1	-1	-12	41*	4	-11
Cc1cc(C)nc(Nc2ccc(C(=O)O)cc2)n1	-2	-7	-4	58*	-1
COc1cccc(N2CCN(c3ncnc4c3[nH]c3ccc(F)cc34)CC2C)c1 (stereo unspecified)	1	-10	x	1	39*
COc1ccc(C(=O)CCC(=O)N2CCN(c3ccc(N4CCOCC4)nn3)CC2)cc1	0	-2	2	-5	44*
CN(C)c1ccc(C(=O)OCC(=O)Nc2ccc(S(N)(=O)=O)cc2)cc1	-1	82*	15	6	28
O=C1/C(=C/c2cccc([N+](=O)[O-])c2)CCc2ccccc21	0	-2	40	136*	-2
CCN(CC)S(=O)(=O)c1ccc(NC(=O)Cn2c(=O)oc3ccccc32)cc1	-1	4	-4	3	-7
O=C(NN1C(=O)c2ccccc2NC1c1ccco1)c1ccccc1 (stereo unspecified)	1	-2	-7	2	30
CC=Cc1ccc2n(c1=O)C[C@@H]1[C@@H](CO)[C@H](C(=O)NCCc3ccncc3)[C@H]2N1CCc1ccccc1 (mixture of isomers)	x	x	-3	x	x
N#Cc1ccccc1Cn1cc(/C=N/Nc2ccc([N+](=O)[O-])cn2)c2ccccc21	0	-3	-13	158*	-13
Cc1ccc(NC(=O)COC(=O)c2cc(Cl)ccc2[N+](=O)[O-])cc1	0	-7	x	10	-29
C=CCNc1nc(NCc2ccccc2)c(C#N)c2c1CN(C)CC2	0	4	x	-1	x
CC(C)C#Cc1ccc2c(c1)O[C@@H](CN(C)CC1CC1)[C@@H](C)CN([C@H](C)CO)S2(=O)=O	x	x	3	x	x
S=c1[nH]nc(-c2cc(-c3ccccc3)n[nH]2)n1/N=C/C(Br)=C/c1ccccc1	0	x	-2	20	54*
CC(=O)Nc1ccc(NC(=O)CCc2nc3sc4c(c3c(=O)[nH]2)CCCC4)cc1	0	-4	4	1	-156
Cc1cc(N/N=C/c2ccccc2F)nc(NCc2ccccc2)n1	-1	6	x	-6	4
CN(C)C(=O)[C@H]1[C@H](CO)[C@H]2Cn3c(ccc(-c4cccnc4)c3=O)[C@@H]1N2C(=O)NC1CCCC1	x	x	7	x	x
C[C@@H]1CCCCO[C@@H](CN(C)CC2CC2)[C@@H](C)CN([C@H](C)CO)C(=O)c2cc(NC(=O)c3ccncc3)ccc2O1	x	x	21	x	x
COc1ccccc1-c1cc2nc(C)c(CCC(=O)NC(C)CCc3ccco3)c(C)n2n1 (stereo unspecified)	1	-15	-1	x	51*
Cc1ccccc1Oc1nc2c(C)cccn2c(=O)c1/C=C(\C#N)C(=O)Nc1c(C)n(C)n(-c2ccccc2)c1=O	-1	3	-45	124*	x
CN(C)CCCNC(=S)N(CCCN(C)C)Cc1cc2cc3c(cc2[nH]c1=O)OCO3	2	6	2	4	27
COc1ccc(S(=O)(=O)N[C@H]2CC[C@@H](CCn3cc(C(C)C)nn3)O[C@H]2CO)cc1	x	x	-4	x	x

Assay outcomes as filed in PubChem.
